Experimental data as given in the supplement of paper PMC6992640.
± gives the standard deviation of the averaged measurements.

Experiments:
Assay in all cases: cell viability (% of vehicle); higher = less cytotoxic
Settings in all cases: 10 µM; 72 h
HCI01 = system: HCI01 (cells of a triple-negative basal-like breast cancer xenograft)
HCI03 = system: HCI03 (cells of an ER-positive luminal breast cancer xenograft)
HCI09 = system: HCI09 (cells of a triple-negative luminal androgen receptor type breast cancer xenograft)
HCI11 = system: HCI11 (cells of an ER-positive luminal breast cancer xenograft)
HCI13 = system: HCI13 (cells of an ER-positive luminal breast cancer xenograft)
HCI16 = system: HCI16 (cells of a triple-negative basal-like breast cancer xenograft)
UCD52 = system: UCD52 (cells of a triple-negative basal-like breast cancer xenograft)
WHIM2 = system: WHIM2 (cells of a triple-negative basal-like breast cancer xenograft)
WHIM30 = system: WHIM30 (cells of a triple-negative basal-like breast cancer xenograft)
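Further: PDX cells carrying CMV promoter-driven luciferase, viability read as total photon flux per second by IVIS imaging following D-luciferin, vehicle control 0.1% DMSO.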

Row | SMILES | cell viability (HCI01) | cell viability (HCI03) | cell viability (HCI09) | cell viability (HCI11) | cell viability (HCI13) | cell viability (HCI16) | cell viability (UCD52) | cell viability (WHIM2) | cell viability (WHIM30)
1 | Nc1cccc2c1C(=O)N(C1CCC(=O)NC1=O)C2=O (centres undefined) [Pomalidomide (CC-4047)] | 122 ± 2 | 126 | 87.9 ± 2.9 | 108 | 91.9 ± 8.8 | 103 | 104 ± 3.8 | 73.9 ± 5.1 | 133.9 ± 0.79
2 | CCCc1nn(C)c2c(=O)nc(-c3cc(S(=O)(=O)N4CCN(C)CC4)ccc3OCC)[nH]c12 [Sildenafil] | 83.6 ± 6.4 | 101 | 82.8 ± 18 | 73.3 | 73.7 ± 3.3 | 103 | 82.8 ± 2.1 | 92.4 ± 1 | 105.82 ± 0.018
3 | CC(=O)C1CCC2C3CCC4=CC(=O)CCC4(C)C3CCC12C (centres undefined) [Progesterone] | 160 ± 12 | 108 | 77.8 ± 41 | 90.6 | 154 ± 6.9 | 113 | 88.9 ± 3.9 | 148 ± 41 | 123 ± 16
4 | CC1CNCCCN1S(=O)(=O)c1cccc2cncc(F)c12.Cl.O.O (centres undefined) | 100 ± 12 | 140 | 96.3 ± 9 | 70.9 | 82.6 ± 8.8 | 58.7 | 84.8 ± 4.2 | 92.75 ± 0.41 | 82 ± 2
5 | CCCNCC(O)COc1ccccc1C(=O)CCc1ccccc1.Cl (centres undefined) [Propafenone HCl] | 90.3 ± 6.7 | 119 | 96 ± 14 | 87.2 | 95.3 ± 7 | 101 | 76.9 ± 7.8 | 86.9 ± 20 | 115 ± 6.6
6 | COC(=O)C1=COC(OC2OC(CO)C(O)C(O)C2O)C2C(CO)=CCC12 (centres undefined) [Geniposide] | 104 ± 24 | 158 | 104 ± 21 | 98.3 | 95.3 ± 7.7 | 116 | 116 ± 1.3 | 83.6 ± 4.8 | 96.53 ± 0.79
7 | CNC(=C[N+](=O)[O-])NCCSCc1csc(CN(C)C)n1 [Nizatidine] | 150 ± 9.3 | 120 | 108 ± 15 | 92.7 | 96.2 ± 5.7 | 133 | 83.6 ± 12 | 96.6 ± 1.9 | 123 ± 17
8 | O=C1CCCC(=O)C1C(=O)c1ccc(C(F)(F)F)cc1[N+](=O)[O-] [Nitisinone] | 105 ± 31 | 110 | 93.2 ± 5.5 | 87.8 | 109 ± 25 | 137 | 103 ± 10 | 79.6 ± 4.9 | 149 ± 19
9 | CCN(CC)CC(=O)Nc1c(C)cccc1C [Lidocaine] | 107 ± 5.8 | 94.4 | 105 ± 5.4 | 100 | 100 ± 3.6 | 93.9 | 90.9 ± 16 | 74.4 ± 18 | 122 ± 21
10 | CO/C(O)=N/[C@H](C(=O)N1CC2(CC2)C[C@H]1c1ncc(-c2ccc3c(c2)C(F)(F)c2cc(-c4ccc5nc([C@@H]6[C@H]7CC[C@H](C7)N6C(=O)[C@@H](/N=C(\O)OC)C(C)C)[nH]c5c4)ccc2-3)[nH]1)C(C)C [Ledipasvir] | 103 ± 1.7 | 94.4 | 55.6 ± 3.8 | 80.6 | 99 ± 8.5 | 72.3 | 73.6 ± 4.1 | 64.9 ± 9.5 | 104 ± 1.1
11 | NC(=O)CC[C@H](N)C(=O)O [L-Glutamine] | 85.6 ± 8.7 | 92.8 | 92.2 ± 25 | 87.4 | 101.1 ± 0.78 | 97.3 | 82.9 ± 3.6 | 104 ± 3.9 | 70.6 ± 7.1
12 | CNS(=O)(=O)Cc1ccc2[nH]cc(CCN(C)C)c2c1 [Sumatriptan] | 92.7 ± 1.9 | 119 | 84 ± 7.2 | 90.7 | 126 ± 3.5 | 110 | 98 ± 7.2 | 95.6 ± 19 | 110 ± 19
13 | CCNC1CN(CCCOC)S(=O)(=O)c2sc(S(N)(=O)=O)cc21 (centres undefined) [Brinzolamide] | 108 ± 12 | 142 | 97.6 ± 15 | 139 | 132 ± 16 | 100 | 88.17 ± 0.49 | 104 ± 12 | 96.6 ± 7.1
14 | C=C[C@@H]1C[N@@]2CC[C@H]1C[C@@H]2[C@H](O)c1ccnc2ccc(OC)cc12 [Quinidine] | 89 ± 10 | 135 | 102 ± 20 | 102 | 122 ± 8.8 | 123 | 97.9 ± 2.7 | 101 ± 11 | 101 ± 6.2
15 | Cc1cc(C(C)(C)C)cc(C)c1CC1=NCCN1.Cl [Xylometazoline HCl] | 74.9 ± 49 | 114 | 103 ± 40 | 89.9 | 136 ± 29 | 106 | 83.9 ± 1.7 | 110 ± 3.6 | 158 ± 12
16 | Cc1ncc([N+](=O)[O-])n1CCO [Metronidazole] | 91.9 ± 32 | 135 | 90.8 ± 28 | 89.6 | 104 ± 9 | 133 | 77.3 ± 7.2 | 81 ± 16 | 131 ± 4.7
17 | CC(C)NCC(O)c1ccc(NS(C)(=O)=O)cc1.Cl (centres undefined) [Sotalol] | 120 ± 11 | 116 | 105 ± 37 | 103 | 103 ± 5.8 | 105 | 85.2 ± 2.1 | 101 ± 13 | 118 ± 17
18 | NC1CN(c2c(F)cc3c(=O)c(C(=O)O)cn(C4CC4F)c3c2Cl)CC12CC2.O (centres undefined) [Sitafloxacin Hydrate] | 83.3 ± 48 | 95.5 | 111 ± 13 | 90.5 | 116.6 ± 0.93 | 122 | 88.8 ± 9.9 | 95.6 ± 27 | 119 ± 4.7
19 | CCCCc1nc(Cl)c(CO)n1Cc1ccc(-c2ccccc2-c2nnn[n-]2)cc1.[K+] [Losartan Potassium (DuP 753)] | 126 ± 8.5 | 124 | 106 ± 8.5 | 79 | 82.7 ± 0.98 | 82.3 | 97.9 ± 7.8 | 87 ± 17 | 118 ± 2.1
20 | O=C1Cc2cc(CCN3CCN(c4nsc5ccccc45)CC3)c(Cl)cc2N1 [Ziprasidone] | 98.1 ± 6.7 | 102 | 82.1 ± 4.3 | 96.1 | 95.4 ± 36 | 67.2 | 86.8 ± 2 | 95.6 ± 6.5 | 100 ± 20
21 | CN(C)c1nc(N(C)C)nc(N(C)C)n1 [Altretamine] | 94.8 ± 11 | 96.7 | 89.6 ± 2.6 | 96.8 | 77.9 ± 3.4 | 108 | 78 ± 4.9 | 115 ± 5.7 | 109.4 ± 0.74
